Compound activity (PubChem)
Only some compounds are listed: those with a hit (about 3.1% of all), similar ones and a draw of the others.
dFosB act = activators of delta FosB homodimer, primary screen, biochemical, fluorescence polarization, TAMRA-CDK5 oligo, single point | actives 0.99% (n = 340,000) | activation, % at 25 µM | purified delta FosB; percent of positive-control signal above neutral wells | AID 493131, 2011;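 active means mean activation above about 17%, with every replicate also reaching it, limit read from the data, passing the limit was not always enough; inconclusive means only one of the two conditions met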
GSIS activator = GLuc luminescence reporter in INS-1E cells, primary screen for activators of glucose-dependent secretion of insulin; actives 0.61% (n = 370,000); activation, % at 16.6 µM; INS-1E GLuc reporter insulin secretion, 2-3 h;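 active means lowest replicate activation of at least 40%, so every replicate reaches that level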;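 further: 0% = median of neutral control wells and 100% = median of IBMX positive control wells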
AF4-AF9 inh = inhibitors of AF4 peptide binding to AF9, primary screen, biochemical, AlphaScreen, biotin-AF4 peptide, FLAG-AF9, single point; inhibition, % at 10 µM; AID 651704, 2012; Protein AF-9 (Homo sapiens), P42568; actives 0.47% (n = 350,000);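 active means every replicate reaching a set inhibition limit, whatever the replicate mean, cut at about 25% in these data; inconclusive means mean inhibition reaches that limit but some replicates miss it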;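 further: 0% = plate neutral control median and 100% = total signal loss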
RAD54 branch = inhibitors of human RAD54 branch migration, primary screen, biochemical, fluorescence, single point; RAD54 Holliday junction branch migration, FAM/BHQ fluorescence; DNA repair and recombination protein RAD54-like (Homo sapiens), Q92698; inhibition, % at 10.4 µM; actives 0.14% (n = 360,000); AID 602329, 2012;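 active means mean normalized replicate activity at least 40 and at least half of replicates scoring 40 or more; inconclusive means only one of the two criteria met; inactive means mean below 40 and under half of replicates reaching 40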;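 further: 0% = median of neutral control wells and 100% = median of positive control wells; inhibitors cause a drop in the FAM fluorescence signal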
Target sequence (Q92698 whole entry, looked up): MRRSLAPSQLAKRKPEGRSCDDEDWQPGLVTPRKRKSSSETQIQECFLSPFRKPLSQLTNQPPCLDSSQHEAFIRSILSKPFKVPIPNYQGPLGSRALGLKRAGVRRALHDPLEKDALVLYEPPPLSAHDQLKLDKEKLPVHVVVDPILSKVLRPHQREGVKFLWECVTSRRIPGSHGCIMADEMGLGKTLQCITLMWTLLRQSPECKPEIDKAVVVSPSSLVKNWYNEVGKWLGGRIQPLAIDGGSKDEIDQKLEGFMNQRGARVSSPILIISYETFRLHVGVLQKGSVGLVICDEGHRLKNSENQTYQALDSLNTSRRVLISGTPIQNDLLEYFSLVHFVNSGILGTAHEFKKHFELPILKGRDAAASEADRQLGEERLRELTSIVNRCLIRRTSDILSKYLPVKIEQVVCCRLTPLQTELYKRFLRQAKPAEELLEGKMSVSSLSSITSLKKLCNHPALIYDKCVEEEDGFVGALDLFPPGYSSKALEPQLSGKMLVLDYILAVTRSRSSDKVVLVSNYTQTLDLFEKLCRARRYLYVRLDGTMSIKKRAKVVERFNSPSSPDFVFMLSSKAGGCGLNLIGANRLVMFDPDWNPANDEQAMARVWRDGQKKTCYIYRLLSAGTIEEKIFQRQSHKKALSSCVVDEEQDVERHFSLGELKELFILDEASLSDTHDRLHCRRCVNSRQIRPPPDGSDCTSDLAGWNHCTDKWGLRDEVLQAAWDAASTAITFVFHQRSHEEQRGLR
RAD52 inh = RAD52 DNA annealing inhibitors, primary screen, biochemical, FRET, single point, set 2. AID 651710, 2012. inhibition, % at 18.7 µM. recombinant RAD52 DNA annealing, FRET fluorescence. actives 0.46% (n = 360,000);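 active means every replicate showing at least 50% inhibition; inconclusive means mean inhibition at least 50% but not in every replicate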
DENV2 CPE rescue = inhibitors of DENV2 cytopathic effect, primary screen, cell-based, plate reader, single concentration; DENV2-infected cells, cytopathic effect rescue; CPE inhibition, % at 9.99 µM; actives 1.7% (n = 350,000); in the data active means CPE inhibition above about 20%, passing the limit was not always enough; inconclusive means no clear call, values can overlap the other calls; tested in BHK-21 cells;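 further: 0% = median of neutral control wells and 100% = median of positive control wells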
* = called active by the depositor.

For CCOC(=O)[C@H]1[C@H]2COc3ccc(OC)cc3[C@@H]2N2C(=O)CN(Cc3ccco3)C(=O)[C@@]12C the results were dFosB act 1.2, GSIS activator 2.3, AF4-AF9 inh -2.3, RAD54 branch 2.4, RAD52 inh 16.4 and DENV2 CPE rescue -9.1.
For Cc1noc(C)c1NC(=O)Nc1cccc2c1O[C@@H](CN(C)C(=O)Nc1ccc(C(F)(F)F)cc1)[C@H](C)CN([C@@H](C)CO)C2=O the results were GSIS activator -4.3, AF4-AF9 inh -1.4, RAD54 branch -1.0, RAD52 inh -6.3 and DENV2 CPE rescue -1.4.
CC1N(C)c2cc(NC(=O)c3ccco3)ccc2C1(C)C (stereo not drawn) was read as dFosB act 144.6*, GSIS activator -8.3, AF4-AF9 inh inconclusive, RAD52 inh -61.4 and DENV2 CPE rescue -0.6.
For COc1ccc(S(=O)(=O)N2CCCC2C(=O)NCC(=O)Nc2cccc(Cl)c2C)cc1 (stereo not drawn) the results were dFosB act -6.0, GSIS activator -20.7, AF4-AF9 inh -9.1, RAD54 branch 1.0, RAD52 inh -18.1 and DENV2 CPE rescue 70.4*.
C[C@H](CO)N1C[C@H](C)[C@@H](CN(C)Cc2ccccc2)Oc2ccc(NC(=O)C3CCCCC3)cc2CC1=O was read as GSIS activator -12.1, AF4-AF9 inh 8.3, RAD54 branch -11.8, RAD52 inh 24.6 and DENV2 CPE rescue 37.7*.
Screening O=C(C[C@@H]1CC[C@H](NC(=O)CN2CCOCC2)[C@H](CO)O1)NCCc1ccccc1 returned GSIS activator 2.1, AF4-AF9 inh -0.2, RAD54 branch -4.3, RAD52 inh -11.6 and DENV2 CPE rescue -4.3.
CCN(CC)CCOc1c(C)cccc1Cl was read as dFosB act 5.6, GSIS activator 11.5, AF4-AF9 inh -0.5, RAD54 branch -2.4, RAD52 inh -8.8 and DENV2 CPE rescue 1.8.
CO[C@@H]1CN(C)C(=O)c2ccc(NS(C)(=O)=O)cc2OC[C@@H](C)N(S(C)(=O)=O)C[C@H]1C was read as GSIS activator 5.8, AF4-AF9 inh -4.1, RAD54 branch 1.1, RAD52 inh -5.0 and DENV2 CPE rescue 14.5.
Screening O=C(C[C@@H]1C[C@H]2c3cc(NS(=O)(=O)c4ccccc4)ccc3O[C@H]2[C@H](CO)O1)NCC(F)(F)F returned GSIS activator -4.7, AF4-AF9 inh 1.1, RAD54 branch -1.3, RAD52 inh -6.3 and DENV2 CPE rescue -1.4.
CC(C)C[C@H](NC(=O)c1[nH]cnc1C(=O)N[C@@H](C)c1ccccc1)C(=O)OC(C)(C)C was read as dFosB act 1.8, GSIS activator 88.3*, RAD54 branch -9.7, RAD52 inh -11.4 and DENV2 CPE rescue -5.0.
`O=C1C=C(O)c2cccc(O)c2C1=O` gave dFosB act -4.3, AF4-AF9 inh -0.3, RAD54 branch 5.9, RAD52 inh 2.8 and DENV2 CPE rescue 43.6*.
Screening C[C@@H]1CN([C@@H](C)CO)C(=O)c2cc(NC(=O)CCC(F)(F)F)ccc2O[C@@H]1CN(C)C(=O)Nc1cccc2ccccc12 returned GSIS activator -10.0, AF4-AF9 inh -2.0, RAD54 branch -1.6, RAD52 inh 4.5 and DENV2 CPE rescue 17.1.
COc1ccc(NC(=O)CN(C)C(=O)CCSc2ccc(C)cc2)cc1 was read as dFosB act -3.5, GSIS activator 1.0, AF4-AF9 inh -2.5, RAD54 branch -8.5, RAD52 inh -5.0 and DENV2 CPE rescue 61.9*.
For COc1ccc(C(C(=O)NCc2ccccc2)n2c(-c3ccncc3)nc3ccccc32)cc1 (stereo not drawn) the results were GSIS activator -10.1, AF4-AF9 inh 1.9, RAD52 inh -35.0 and DENV2 CPE rescue 22.0*.
Screening Cc1cc(C)cc(C(=O)N2CCC(CCC(=O)NC3CC3)CC2)c1 returned dFosB act -12.2, GSIS activator 2.7, AF4-AF9 inh -2.8, RAD54 branch -0.3, RAD52 inh -12.8 and DENV2 CPE rescue 0.2.
Screening Cc1ccn2c(NC3CCCCC3)c(-c3ccc(SC4CCCCC4)cc3)nc2c1 returned GSIS activator -12.4, AF4-AF9 inh 2.9, RAD52 inh -98.6 and DENV2 CPE rescue 37.2*.
Screening COc1ccc(-c2sc3ccccc3c2/C=C/c2ccncc2)cc1 returned dFosB act 0.7, GSIS activator 6.5, AF4-AF9 inh 18.9, RAD54 branch 12.8, RAD52 inh -38.2 and DENV2 CPE rescue 20.5*.
